Source: PubChem BioAssay (NCI)
About 79,000 compounds went through this panel and 15% of them were active in at least one assay; those are over-represented in the sample as a whole. Activity calls are given as the source filed them. Rule as the data show it: active = growth inhibition above about 70%; inactive = the rest. Where a SMILES comes first, the peptide text is derived from it. [ ]: non-standard residue; d: D form. Nva = CCC[CH](N)C(=O)O

Experiment: NCI Yeast Anticancer Drug Screen. Data for the bub3 strain (AID 167)
Conditions: S. cerevisiae bub3 mutant strain, at 5.0 µM (retest, dose inferred, filed as 0.5), hits give high values
Method in brief: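 Yeast carrying a defined mutation is treated with each compound, and growth is compared with that of vehicle-exposed cells to give inhibition.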
For O=[N+]([O-])c1ccc(-c2ccc(-c3csc(Nc4ccccc4)n3)o2)cc1, the growth inhibition was 97% (active).
With C1=C(C2=C[P+](c3ccccc3)(c3ccccc3)C=C(c3ccccc3)O2)OC(c2ccccc2)=C[P+]1(c1ccccc1)c1ccccc1 the growth inhibition was 11% (inactive).
With Cc1ccc(C2C(O)=C(c3ccccc3)Sc3ccc(C)cc32)cc1 (stereo not given) the growth inhibition was -4% (inactive).
With CCc1n[nH]c(CC)c1CCCCCCOc1ccc(OC)cc1Cl the growth inhibition was -8% (inactive).
With C=C1CC[C@H]2C(C)=CC[C@@H]3[C@H](OC(=O)[C@H]3CN3CCN(c4ccc(C)c([N+](=O)[O-])c4)CC3)[C@@H]12 the growth inhibition was 52% (inactive).
For C(CCCCCN1CCCCC1)CCCCN1CCCCC1, the growth inhibition was -11% (inactive).
For CN(Cc1cnc2nc(N)nc(N)c2n1)c1ccc(C(=O)NC(CCC(=O)O)C(=O)O)cc1C(F)(F)F (stereo not given), the growth inhibition was -19% (inactive).
For CC(C(=O)O)C(N)C(=O)O (stereo not given), the growth inhibition was 4% (inactive).
For CCCCCCCCCCN(CCCCCCCCCC)C1CC(OC2CC(O)(C(O)CO)Cc3c(O)c4c(c(O)c32)C(=O)c2c(OC)cccc2C4=O)OC(C)C1O (stereo not given), the growth inhibition was 14% (inactive).
With COc1ccc(OCC(O)CN2CCN(c3cccc(Cl)c3)CC2)cc1 (stereo not given) the growth inhibition was -4% (inactive).
With O=C(O)c1ccccc1C(=O)c1ccc2c(c1)Cc1ccccc1-2 the growth inhibition was 4% (inactive).
For Cc1cc(C2c3ccccc3-c3ccccc32)cc(C)c1O, the growth inhibition was -1% (inactive).
In the case of CC(C)(C)c1cc(Cl)c(O)c(Cc2cc(C(C)(C)C)cc(Cl)c2O)c1, the growth inhibition is reported as 9% (inactive).
In the case of COc1cccc(/C=C/C(C)=O)c1OC, the growth inhibition is reported as -2% (inactive).
With Cc1nc2c(cnn2C)cc1CCc1ccccc1 the growth inhibition was 23% (inactive).
With O=C1C(C(O)(C(F)(F)Cl)C(F)(F)Cl)CCCC1C(O)(C(F)(F)Cl)C(F)(F)Cl (stereo not given) the growth inhibition was 35% (inactive).
In the case of C=CCNCCC1CCCCCC1, the growth inhibition is reported as 7% (inactive).
In the case of CCCC(N)C(=O)NC(C(=O)O)C(C)C (stereo not given) (H-[Nva]-Val-OH; configuration not given here), the growth inhibition is reported as 2% (inactive).
In the case of Cc1cc(N)c2cc(NC(=O)Nc3ccc4nc(C)cc(N)c4c3)ccc2n1, the growth inhibition is reported as 99% (active).
In the case of COc1ccc(N=Cc2ccccc2O)cc1, the growth inhibition is reported as -27% (inactive).
For Cc1cc(Br)c2ccccc2c1N, the growth inhibition was 1% (inactive).
In the case of c1ccc(-c2cc(Nc3ccc4c(c3)OCO4)c3cc(C4CCCCC4)ccc3n2)cc1, the growth inhibition is reported as 4% (inactive).
In the case of CCCCCCCCc1cc[n+](C2=C([O-])c3ccccc3C(=O)C2=O)cc1, the growth inhibition is reported as 99% (active).
With CCCCCCCCCCCc1nnc(N)o1 the growth inhibition was -10% (inactive).
In the case of O=C1OC(OCC#CCOC2OC(=O)C(Cl)=C2Cl)C(Cl)=C1Cl (stereo not given), the growth inhibition is reported as 26% (inactive).
In the case of O=S(=O)(O)CC[S][Sn]([S]CCS(=O)(=O)O)([c]1ccccc1)[c]1ccccc1 (tested in a mixture with another compound), the growth inhibition is reported as 59% (inactive).
In the case of CC(C)NC(=O)OCCS(=O)c1c(Cl)c(Cl)nn1C (stereo not given), the growth inhibition is reported as -4% (inactive).
For CN1N=C2c3ccccc3CC[C@H]2C1c1cccc(O)c1 (stereo not given in full), the growth inhibition was 21% (inactive).
For O=C1CSC(=S)N1/N=C/c1ccc(Cl)c([N+](=O)[O-])c1, the growth inhibition was -8% (inactive).
For O=C(O)CCCCCCCCC(=O)CCl, the growth inhibition was 48% (inactive).
For O=C(NC1CCN(Cc2ccccc2)CC1)c1ccccc1I, the growth inhibition was 59% (inactive).
With Cc1ccc(Nc2nc3c(s2)C(=O)c2ccccc2C3=O)cc1 the growth inhibition was 91% (active).
For O=C(/C=C/c1ccccc1)c1cc2c(cc1O)OCO2, the growth inhibition was 3% (inactive).
With O=[N+]([O-])c1ccc(Sc2ccc([N+](=O)[O-])o2)o1 the growth inhibition was 96% (active).
For CCCCCCCCN(CCCCCCCC)CC(O)c1cc(OCC)nc2ccccc12 (stereo not given), the growth inhibition was 9% (inactive).
For CC(O)CCc1nc2ccccc2[nH]1 (stereo not given), the growth inhibition was 3% (inactive).
In the case of CCCCCCCCCCCCCCCCSC(=NC)NC, the growth inhibition is reported as 84% (active).
In the case of O=C(O)CCC(O)=C1S(=O)(=O)OCCOS1(=O)=O, the growth inhibition is reported as -18% (inactive).
For CCCCCCCCCCCCCCCCN, the growth inhibition was 98% (active).
For COC1=C(Br)C(=O)N/C1=C(\OC)c1ccccc1, the growth inhibition was 21% (inactive).

Same assay, conditions: S. cerevisiae bub3 mutant strain, at 50.0 µM (retest, dose inferred, filed as 5.0), hits give high values
For O=[N+]([O-])c1ccc(-c2ccc(-c3csc(Nc4ccccc4)n3)o2)cc1, the growth inhibition was 98% (active).
With C1=C(C2=C[P+](c3ccccc3)(c3ccccc3)C=C(c3ccccc3)O2)OC(c2ccccc2)=C[P+]1(c1ccccc1)c1ccccc1 the growth inhibition was 66% (inactive).
In the case of Cc1ccc(C2C(O)=C(c3ccccc3)Sc3ccc(C)cc32)cc1 (stereo not given), the growth inhibition is reported as 39% (inactive).
In the case of CCc1n[nH]c(CC)c1CCCCCCOc1ccc(OC)cc1Cl, the growth inhibition is reported as 83% (active).
With C=C1CC[C@H]2C(C)=CC[C@@H]3[C@H](OC(=O)[C@H]3CN3CCN(c4ccc(C)c([N+](=O)[O-])c4)CC3)[C@@H]12 the growth inhibition was 71% (active).
In the case of C(CCCCCN1CCCCC1)CCCCN1CCCCC1, the growth inhibition is reported as -18% (inactive).
With CN(Cc1cnc2nc(N)nc(N)c2n1)c1ccc(C(=O)NC(CCC(=O)O)C(=O)O)cc1C(F)(F)F (stereo not given) the growth inhibition was 65% (inactive).
In the case of CC(C(=O)O)C(N)C(=O)O (stereo not given), the growth inhibition is reported as -7% (inactive).
With CCCCCCCCCCN(CCCCCCCCCC)C1CC(OC2CC(O)(C(O)CO)Cc3c(O)c4c(c(O)c32)C(=O)c2c(OC)cccc2C4=O)OC(C)C1O (stereo not given) the growth inhibition was 90% (active).
For COc1ccc(OCC(O)CN2CCN(c3cccc(Cl)c3)CC2)cc1 (stereo not given), the growth inhibition was 8% (inactive).
For O=C(O)c1ccccc1C(=O)c1ccc2c(c1)Cc1ccccc1-2, the growth inhibition was 5% (inactive).
In the case of Cc1cc(C2c3ccccc3-c3ccccc32)cc(C)c1O, the growth inhibition is reported as 8% (inactive).
With CC(C)(C)c1cc(Cl)c(O)c(Cc2cc(C(C)(C)C)cc(Cl)c2O)c1 the growth inhibition was 76% (active).
In the case of COc1cccc(/C=C/C(C)=O)c1OC, the growth inhibition is reported as -1% (inactive).
With Cc1nc2c(cnn2C)cc1CCc1ccccc1 the growth inhibition was 78% (active).
For O=C1C(C(O)(C(F)(F)Cl)C(F)(F)Cl)CCCC1C(O)(C(F)(F)Cl)C(F)(F)Cl (stereo not given), the growth inhibition was 99% (active).
For C=CCNCCC1CCCCCC1, the growth inhibition was 97% (active).
For CCCC(N)C(=O)NC(C(=O)O)C(C)C (stereo not given) (H-[Nva]-Val-OH; configuration not given here), the growth inhibition was -3% (inactive).
With Cc1cc(N)c2cc(NC(=O)Nc3ccc4nc(C)cc(N)c4c3)ccc2n1 the growth inhibition was 99% (active).
For COc1ccc(N=Cc2ccccc2O)cc1, the growth inhibition was -118% (inactive).
For Cc1cc(Br)c2ccccc2c1N, the growth inhibition was 22% (inactive).
For c1ccc(-c2cc(Nc3ccc4c(c3)OCO4)c3cc(C4CCCCC4)ccc3n2)cc1, the growth inhibition was 96% (active).
For CCCCCCCCc1cc[n+](C2=C([O-])c3ccccc3C(=O)C2=O)cc1, the growth inhibition was 99% (active).
In the case of CCCCCCCCCCCc1nnc(N)o1, the growth inhibition is reported as 99% (active).
For O=C1OC(OCC#CCOC2OC(=O)C(Cl)=C2Cl)C(Cl)=C1Cl (stereo not given), the growth inhibition was 99% (active).
With O=S(=O)(O)CC[S][Sn]([S]CCS(=O)(=O)O)([c]1ccccc1)[c]1ccccc1 (tested in a mixture with another compound) the growth inhibition was 97% (active).
For CC(C)NC(=O)OCCS(=O)c1c(Cl)c(Cl)nn1C (stereo not given), the growth inhibition was 75% (active).
In the case of CN1N=C2c3ccccc3CC[C@H]2C1c1cccc(O)c1 (stereo not given in full), the growth inhibition is reported as 78% (active).
In the case of O=C1CSC(=S)N1/N=C/c1ccc(Cl)c([N+](=O)[O-])c1, the growth inhibition is reported as 46% (inactive).
With O=C(O)CCCCCCCCC(=O)CCl the growth inhibition was 98% (active).
With O=C(NC1CCN(Cc2ccccc2)CC1)c1ccccc1I the growth inhibition was 64% (inactive).
For Cc1ccc(Nc2nc3c(s2)C(=O)c2ccccc2C3=O)cc1, the growth inhibition was 97% (active).
In the case of O=C(/C=C/c1ccccc1)c1cc2c(cc1O)OCO2, the growth inhibition is reported as 37% (inactive).
For O=[N+]([O-])c1ccc(Sc2ccc([N+](=O)[O-])o2)o1, the growth inhibition was 99% (active).
In the case of CCCCCCCCN(CCCCCCCC)CC(O)c1cc(OCC)nc2ccccc12 (stereo not given), the growth inhibition is reported as 97% (active).
For CC(O)CCc1nc2ccccc2[nH]1 (stereo not given), the growth inhibition was 6% (inactive).
In the case of CCCCCCCCCCCCCCCCSC(=NC)NC, the growth inhibition is reported as 99% (active).
In the case of O=C(O)CCC(O)=C1S(=O)(=O)OCCOS1(=O)=O, the growth inhibition is reported as 3% (inactive).
For CCCCCCCCCCCCCCCCN, the growth inhibition was 98% (active).
With COC1=C(Br)C(=O)N/C1=C(\OC)c1ccccc1 the growth inhibition was 0% (inactive).
